Test results as given in PubChem BioAssay (Tox21).
Results filed as inconclusive are left out. Calls of active or inactive are those of the source. Unless noted, calls come from the whole dose curve. Peptide text beside a SMILES is read from it.

Experiments:
[1] = Nuclear factor erythroid 2-related factor 2/antioxidant responsive element (Nrf2/ARE) small molecule agonists: qHTS cell viability counter screen in human keratinocytes (AID 1919968; active = well fitted curve in the direction sought with a large enough effect in the repeat runs; an effect the other way counts as inactive or inconclusive; note: nearly all actives have a fitted effect of over 55% in size)
Summary of the method: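 HaCaT ARE reporter line, 1,500 cells/well; 5 h settle, 37 C/5% CO2; cpd in DMSO pinned; 23 h exposure; CellTiter-Fluor, 1 h; fluorescence.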

[2] = Nuclear factor erythroid 2-related factor 2/antioxidant responsive element (Nrf2/ARE) small molecule agonists: luciferase reporter gene qHTS assay in human keratinocytes (AID 1919969); note: nearly all actives have a fitted effect of over 35% in size; note: potency is the fitted concentration of half-maximal effect
[3] = target: Gonadotropin-releasing hormone receptor (Homo sapiens) (UniProt P30968); assay: Human gonadotropin-releasing hormone receptor (GnRHR) small molecule agonists, calcium flux assay in GnRHR-HEK293 cells (AID 1920063); note: nearly all actives have a fitted effect of over 35% in size
Gonadotropin-releasing hormone receptor (Homo sapiens), sequence (P30968 whole entry, looked up): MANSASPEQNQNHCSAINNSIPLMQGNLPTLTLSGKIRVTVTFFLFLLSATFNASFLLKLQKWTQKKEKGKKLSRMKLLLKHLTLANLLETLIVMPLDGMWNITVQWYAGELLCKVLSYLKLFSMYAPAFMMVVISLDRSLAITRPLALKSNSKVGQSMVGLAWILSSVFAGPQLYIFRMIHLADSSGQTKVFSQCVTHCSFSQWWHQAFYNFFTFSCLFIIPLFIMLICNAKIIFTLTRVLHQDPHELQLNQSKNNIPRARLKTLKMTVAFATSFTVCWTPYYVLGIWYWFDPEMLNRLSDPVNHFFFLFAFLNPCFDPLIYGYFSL
Summary of the method: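 GnRHR-HEK293, 1500 cells/well, 18 h 37 C/5% CO2; Ca dye 1 h 37 C; cpd pinned (DMSO), agonist mode; kinetic FL 480/540, 3 min, 1 s reads; 15 conc, n=3.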

[4] = target: KiSS-1 receptor (Homo sapiens) (UniProt Q969F8); assay: Human kisspeptin (KISS1R) small molecule agonists, calcium flux assay in KISS1R-HEK293 cells (AID 1920064; active = well fitted curve in the direction sought with a large enough effect in the repeat runs; an effect the other way counts as inactive or inconclusive)
KiSS-1 receptor (Homo sapiens), sequence (Q969F8 whole entry, looked up): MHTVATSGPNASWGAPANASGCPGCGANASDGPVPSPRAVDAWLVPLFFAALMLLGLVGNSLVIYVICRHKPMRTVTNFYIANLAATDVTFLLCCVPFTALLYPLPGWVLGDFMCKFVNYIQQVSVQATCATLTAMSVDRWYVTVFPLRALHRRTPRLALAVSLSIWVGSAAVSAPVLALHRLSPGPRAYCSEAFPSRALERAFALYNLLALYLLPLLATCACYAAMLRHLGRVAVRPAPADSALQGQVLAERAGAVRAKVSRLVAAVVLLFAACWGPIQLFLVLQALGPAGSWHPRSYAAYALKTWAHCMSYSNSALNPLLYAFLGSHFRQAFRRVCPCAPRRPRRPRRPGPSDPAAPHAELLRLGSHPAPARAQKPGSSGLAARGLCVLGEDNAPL
Summary of the method: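 Stable human KISS1R HEK293 line; 18 h plating, 37 C/5% CO2; calcium dye 1 h 37 C; compound pin transfer; kinetic fluorescence Ex/Em 480/540, 3 min.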

[5] = G protein-coupled receptor (GPCR) small molecule agonists, calcium flux assay: HEK293 wild type cell line counter screen (AID 1920065)
Summary of the method: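 Kinetic fluorescence at Ex/Em 480/540, recorded every second over 3 min, served as the read-out after compound addition. Each compound was tested at 15 concentrations in triplicate on cells pre-loaded with calcium dye for 1 h.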

[6] = p53 small molecule agonists, cell-based qHTS assay with human liver microsomes (AID 1963577);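 note: p53 response element beta-lactamase reporter cells with liver microsomes plus NADPH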
Summary of the method: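 Metabolically competent format: test substances, human liver microsomes and NADPH (both 0.5 mg/mL final) incubated with p53RE-bla cells 16 h at 37 C. Beta-lactamase reporter signal then quantified by fluorescence.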

[7] = p53 small molecule agonists, cell-based qHTS assay with rat liver microsomes (AID 1963578)
Summary of the method: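 Each plate received p53RE-bla cells, then compound, then rat liver microsomes and NADPH (both 0.5 mg/mL final). Plates were held 16 h at 37 C, and beta-lactamase activity was detected with LiveBLAzer over 2 h.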

[8] = p53 small molecule agonists, cell-based qHTS assay with rat liver microsomes: qHTS cell viability counter screen (AID 1963580); note: nearly all actives have a fitted effect of over 45% in size
Summary of the method: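 Viability is assessed in parallel with the p53 reporter read: HCT-116 p53RE-bla cells receive compounds plus rat microsomes and NADPH (0.5 mg/mL final apiece), incubate 16 h at 37 C, and then CellTiter-Glo luminescence is recorded.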

[9] = p53 small molecule agonists, cell-based qHTS assay: qHTS cell viability counter screen (AID 1963581); note: nearly all actives have a fitted effect of over 45% in size
Summary of the method: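 HCT-116 p53RE-bla cells, 4,000/well, plated 5 h before compound pin transfer; 16 h at 37 C; bla substrate 2 h RT; then CellTiter-Glo, 30 min RT, luminescence.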

[10] = p53 small molecule agonists, cell-based qHTS assay (AID 1963582; active = well fitted activation curve with a large enough effect in the signal ratio in the repeat runs, not every such curve was filed as active; the % refers to the signal ratio)
Summary of the method: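 Reporter line: p53RE-bla. Pre-incubation 5 h, 37 C, 5% CO2; compound (DMSO, pin tool) 16 h, 37 C; B/G FRET substrate 2 h RT; fluorescence intensity read.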

[11] = target: 5-hydroxytryptamine receptor 2A (Homo sapiens) (UniProt P28223); assay: 5-hydroxytryptamine receptor 2A (HTR2A) small molecule antagonists, cell-based qHTS assay (AID 1963586); note: nearly all actives have a fitted effect of over 45% in size
5-hydroxytryptamine receptor 2A (Homo sapiens), sequence (P28223 whole entry, looked up): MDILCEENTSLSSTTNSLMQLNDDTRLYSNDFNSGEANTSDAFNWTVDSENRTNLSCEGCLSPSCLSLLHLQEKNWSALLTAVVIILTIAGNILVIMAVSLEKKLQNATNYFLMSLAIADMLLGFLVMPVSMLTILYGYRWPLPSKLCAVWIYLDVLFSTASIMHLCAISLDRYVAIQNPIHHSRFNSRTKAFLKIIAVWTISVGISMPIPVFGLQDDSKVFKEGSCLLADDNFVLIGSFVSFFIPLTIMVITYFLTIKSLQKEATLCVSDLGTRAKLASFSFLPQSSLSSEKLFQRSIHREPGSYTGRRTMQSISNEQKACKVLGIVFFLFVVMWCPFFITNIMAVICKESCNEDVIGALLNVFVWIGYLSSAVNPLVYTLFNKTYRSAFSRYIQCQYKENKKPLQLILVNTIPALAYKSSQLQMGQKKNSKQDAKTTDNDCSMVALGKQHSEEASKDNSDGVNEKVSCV
Summary of the method: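 Antagonist-mode intracellular calcium assay: DOI (4 nM) added after 5 min compound pre-incubation at room temperature to dye-loaded HTR2A-CHO cells. Fluorescence followed for 3 min, sampled every second.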

[12] = target: 5-hydroxytryptamine receptor 2A (Homo sapiens) (UniProt P28223); assay: 5-hydroxytryptamine receptor 2A (HTR2A) small molecule agonists, cell-based qHTS assay (AID 1963587); note: nearly all actives have a fitted effect of over 30% in size
Summary of the method: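 CHO cells stably expressing human HTR2A, plated 18 h, loaded with calcium dye 1 h at 37 C. Agonist mode: compounds added and intracellular calcium fluorescence recorded kinetically for 2 min at 1 sec intervals.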

[13] = target: Muscarinic acetylcholine receptor M1 (Homo sapiens) (UniProt P11229); assay: Cholinergic receptor muscarinic 1 (CHRM1) small molecule antagonists, cell-based qHTS assay (AID 1963588); note: nearly all actives have a fitted effect of over 40% in size; note: potency is the fitted concentration of half-maximal effect
Muscarinic acetylcholine receptor M1 (Homo sapiens), sequence (P11229 whole entry, looked up): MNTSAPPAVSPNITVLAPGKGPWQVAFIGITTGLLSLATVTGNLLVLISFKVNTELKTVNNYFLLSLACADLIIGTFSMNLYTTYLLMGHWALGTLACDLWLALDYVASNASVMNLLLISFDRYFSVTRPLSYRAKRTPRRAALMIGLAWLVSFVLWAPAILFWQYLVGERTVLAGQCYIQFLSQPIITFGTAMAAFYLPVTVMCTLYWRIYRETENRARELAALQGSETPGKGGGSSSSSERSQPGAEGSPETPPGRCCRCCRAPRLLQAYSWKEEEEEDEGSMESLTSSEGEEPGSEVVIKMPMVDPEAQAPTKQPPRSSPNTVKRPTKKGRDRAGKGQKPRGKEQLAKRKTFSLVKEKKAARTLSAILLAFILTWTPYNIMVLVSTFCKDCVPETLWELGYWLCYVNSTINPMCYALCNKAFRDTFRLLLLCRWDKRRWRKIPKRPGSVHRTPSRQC
Summary of the method: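 CHRM1-CHO calcium-flux assay, antagonist mode. Cells were seeded 18 h, dye-loaded 1 h at 37 C and given compound for 5 min at RT, then acetylcholine was added at 50nM. FDSS fluorescence was read 3 min; 15 concentrations, three runs.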

[14] = target: Muscarinic acetylcholine receptor M1 (Homo sapiens) (UniProt P11229); assay: Cholinergic receptor muscarinic 1 (CHRM1) small molecule agonists, cell-based qHTS assay (AID 1963589); note: nearly all actives have a fitted effect of over 35% in size
Summary of the method: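 Human M1 in stable CHO line; 18 h plating, 1 h dye load 37 C; cpd added (agonist mode); Ca2+ fluorescence kinetic read, 1 s intervals; 15 conc, 3 runs.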

[15] = cAMP Responsive Elements (CRE) small molecule agonists, cell-based qHTS assay (AID 1963590)
Summary of the method: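 HEK 293T CRE-bla, 2,000 cells/well, 18 h preincubation 37 C/5% CO2; cpds (DMSO) pinned, 3 h; LiveBLAzer B/G FRET substrate, 2 h RT.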

[16] = target: Beta-2 adrenergic receptor (Homo sapiens) (UniProt P07550); assay: Adrenergic beta2 receptor (ADRB2) small molecule antagonists, cell-based qHTS assay (AID 1963592); note: series mostly up to about 92 µM; nearly all actives have a fitted effect of over 50% in size
Beta-2 adrenergic receptor (Homo sapiens), sequence (P07550 whole entry, looked up): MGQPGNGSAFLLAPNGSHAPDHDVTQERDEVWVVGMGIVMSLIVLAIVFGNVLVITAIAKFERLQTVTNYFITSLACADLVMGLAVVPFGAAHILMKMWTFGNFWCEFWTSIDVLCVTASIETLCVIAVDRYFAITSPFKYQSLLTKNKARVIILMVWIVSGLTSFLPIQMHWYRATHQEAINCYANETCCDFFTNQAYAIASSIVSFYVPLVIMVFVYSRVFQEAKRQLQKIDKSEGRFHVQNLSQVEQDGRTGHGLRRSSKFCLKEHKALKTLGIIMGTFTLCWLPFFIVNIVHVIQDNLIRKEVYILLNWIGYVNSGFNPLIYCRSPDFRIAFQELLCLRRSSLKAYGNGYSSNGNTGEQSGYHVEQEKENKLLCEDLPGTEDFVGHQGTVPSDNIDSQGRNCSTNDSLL
Summary of the method: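 Cells (CHO, stable ADRB2 overexpression) incubated 18-20hr at 37C; compounds added from DMSO; agonist mix (1nM isoproterenol, 100uM IBMX, 25uM Ro-20-1724) added; 0.5hr RT; d2-cAMP and anti-cAMP-cryptate added; 1hr RT; 665/615 nm read.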

[17] = target: D(2) dopamine receptor (Homo sapiens) (UniProt P14416); assay: Dopamine D2 receptor (DRD2) small molecule agonists, cell-based qHTS assay (AID 1963594); note: nearly all actives have a fitted effect of over 35% in size
D(2) dopamine receptor (Homo sapiens), sequence (P14416 whole entry, looked up): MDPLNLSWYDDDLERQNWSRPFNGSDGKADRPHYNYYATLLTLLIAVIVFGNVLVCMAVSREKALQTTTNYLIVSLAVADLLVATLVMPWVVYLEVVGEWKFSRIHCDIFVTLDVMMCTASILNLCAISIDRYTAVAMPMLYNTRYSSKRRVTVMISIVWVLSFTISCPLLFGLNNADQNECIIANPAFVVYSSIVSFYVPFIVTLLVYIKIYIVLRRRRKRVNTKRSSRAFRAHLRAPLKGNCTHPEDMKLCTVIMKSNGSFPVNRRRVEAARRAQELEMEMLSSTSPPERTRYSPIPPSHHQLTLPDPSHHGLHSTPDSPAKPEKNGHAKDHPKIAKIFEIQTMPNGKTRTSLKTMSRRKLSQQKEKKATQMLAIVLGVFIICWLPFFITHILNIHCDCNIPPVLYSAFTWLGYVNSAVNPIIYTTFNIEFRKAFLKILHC
Summary of the method: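 HEK293 cells stably expressing human DRD2, pre-treated with PDE inhibitor Ro20-1724 (0.1 mM final) and compound 10 min at room temperature, then stimulated with NKH477 (200nM […]) for 30 min. cAMP read by HTRF (665/620 nm).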

[18] = target: D(2) dopamine receptor (Homo sapiens) (UniProt P14416); assay: Dopamine D2 receptor (DRD2) small molecule antagonists, cell-based qHTS assay (AID 1963595; active = well fitted inhibition curve with a large enough effect in the signal ratio in the repeat runs, with a control signal flat; the % refers to the signal ratio)
Summary of the method: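 Cells were plated and grown for 24 h at 37 °C. Ro20-1724 (0.1 mM final) went in first, then compound for 10 min. NKH477 (200 nM) with quinpirole (12 nM) followed for 30 min at RT, then HTRF detection reagents for 1 h.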

[19] = cAMP Responsive Elements (CRE) small molecule antagonists, cell-based qHTS assay (AID 1963591; active = well fitted inhibition curve with a large enough effect in the signal ratio in the repeat runs, not every such curve was filed as active; the % refers to the signal ratio)
Summary of the method: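 Beta-lactamase reporter read by FRET substrate (LiveBLAzer B/G) after 2 h at room temperature. CRE-bla HEK293T cells had received compound plus 0.25 uM (final) NKH477 for 3 h at 37 °C.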

[20] = target: Beta-2 adrenergic receptor (Homo sapiens) (UniProt P07550); assay: Adrenergic beta2 receptor (ADRB2) small molecule agonists, cell-based qHTS assay (AID 1963593);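 note: CHO cells stably overexpressing human ADRB2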
Summary of the method: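 CHO cells stably over-expressing ADRB2 were plated overnight at 37C, then dosed with compounds plus a stimulation mix containing 100uM IBMX and 25uM Ro-20-1724 for 0.5hr at room temperature. cAMP was measured by HTRF competition, 1hr.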
% is set by controls: 0 for no effect and ±100 for the full control effect.

Cc1c(Cn2ccnc2)c2ccccc2n1CCC(=O)O
inactive: Potency [1] | Potency [2] | Potency [3] | outcome [4] | outcome [5] | Potency [6] | Potency [7] | Potency [8] | Potency [9] | Potency [10] | Potency [11] | Potency [12] | Potency [13] | Potency [14] | Potency [15] | Potency [16] | Potency [17] | Potency [18]

C[C@]12C=CC(=O)C=C1[C@@H](F)C[C@@H]1[C@@H]2[C@@H](O)C[C@@]2(C)[C@H]1CC[C@]2(O)C(=O)CO
inactive: Potency [1] | Potency [2] | Potency [3] | outcome [4] | outcome [5] | Potency [6] | Potency [7] | Potency [8] | Potency [9] | Potency [10] | Potency [11] | Potency [12] | Potency [13] | Potency [14] | Potency [19] | Potency [16] | Potency [20] | Potency [18]

C=CCOc1c(Br)cc(Br)cc1Br
inactive: Potency [1] | Potency [2] | Potency [3] | outcome [4] | outcome [5] | Potency [6] | Potency [7] | Potency [8] | Potency [9] | Potency [10] | Potency [11] | Potency [12] | Potency [13] | Potency [14] | Potency [15] | Potency [19] | Potency [16] | Potency [17] | Potency [18]

CCCCCCCCCCCC
inactive: Potency [1] | Potency [2] | Potency [3] | outcome [4] | outcome [5] | Potency [6] | Potency [7] | Potency [8] | Potency [9] | Potency [10] | Potency [11] | Potency [12] | Potency [13] | Potency [14] | Potency [15] | Potency [19] | Potency [17] | Potency [18]

COCC(=O)Nc1c(I)c(C(=O)NCC(O)CO)c(I)c(C(=O)N(C)CC(O)CO)c1I (centres undefined)
inactive: Potency [1] | Potency [2] | Potency [3] | outcome [4] | outcome [5] | Potency [6] | Potency [7] | Potency [8] | Potency [9] | Potency [10] | Potency [11] | Potency [12] | Potency [13] | Potency [14] | Potency [15] | Potency [19] | Potency [16] | Potency [17] | Potency [18]

C=CCn1c(=O)n([C@@H]2O[C@H](CO)[C@@H](O)[C@H]2O)c2nc(N)[nH]c(=O)c21
inactive: Potency [1] | Potency [2] | Potency [3] | outcome [4] | outcome [5] | Potency [6] | Potency [7] | Potency [8] | Potency [9] | Potency [10] | Potency [11] | Potency [12] | Potency [13] | Potency [14] | Potency [15] | Potency [16] | Potency [17] | Potency [18]

CCCCCCCCC(C)=O
inactive: Potency [1] | Potency [2] | Potency [3] | outcome [4] | outcome [5] | Potency [6] | Potency [7] | Potency [8] | Potency [9] | Potency [10] | Potency [11] | Potency [12] | Potency [13] | Potency [14] | Potency [15] | Potency [19] | Potency [16] | Potency [17] | Potency [18]

Cc1ccsc1/C=C/C1=NCCCN1C
active: Potency [13] 0.0033 µM
inactive: Potency [1] | Potency [2] | Potency [3] | outcome [4] | outcome [5] | Potency [6] | Potency [7] | Potency [8] | Potency [9] | Potency [10] | Potency [11] | Potency [12] | Potency [14] | Potency [19] | Potency [16] | Potency [20] | Potency [17] | Potency [18]

COc1cc(OC)nc(NC(=O)NS(=O)(=O)Nc2ccccc2C(=O)N(C)C)n1
inactive: Potency [1] | Potency [2] | Potency [3] | outcome [4] | outcome [5] | Potency [6] | Potency [7] | Potency [8] | Potency [9] | Potency [10] | Potency [11] | Potency [12] | Potency [13] | Potency [14] | Potency [19] | Potency [17] | Potency [18]

O=C(OCCCCCCOC(=O)c1ccccc1)c1ccccc1
inactive: Potency [1] | Potency [3] | outcome [4] | outcome [5] | Potency [6] | Potency [7] | Potency [8] | Potency [9] | Potency [10] | Potency [11] | Potency [12] | Potency [14] | Potency [19] | Potency [16] | Potency [17] | Potency [18]
active: Potency [2] 68.6 µM

CC(=O)N[C@@H](CO)C(=O)N[C@@H](CC(=O)O)C(=O)N[C@@H](CCCCN)C(=O)N1CCC[C@H]1C(=O)O (Ac-SDKP-OH)
inactive: Potency [1] | Potency [2] | Potency [3] | outcome [4] | outcome [5] | Potency [6] | Potency [7] | Potency [8] | Potency [9] | Potency [10] | Potency [15] | Potency [16] | Potency [20] | Potency [18]

C[C@@H]1CN(c2c(F)c(N)c3c(=O)c(C(=O)O)cn(C4CC4)c3c2F)C[C@H](C)N1
inactive: activity change, negative = cytotoxicity [1] 1.83% [at 19 µM] | activity, positive = activation [2] -7.44% [at 19 µM] | activity change [3] 0.726% [at 11.8 µM, active compounds read high] | activation [4] -1.07% [at 15.8 µM] | activation [5] -0.768% [at 11.8 µM] | activation [6] -0.339% [at 13.5 µM] | activation [7] 0.693% [at 13.6 µM] | activity change, negative = cytotoxicity [8] 3.67% [at 13.5 µM] | activity change, negative = cytotoxicity [9] 5.52% [at 13.5 µM] | activation [10] -0.164% [at 13.5 µM] | activation [15] -1.16% [at 19 µM] | activity change, negative = inhibition [16] 8.12% [at 19 µM] | Potency [20] | activation [17] -2.73% [at 19 µM]

CCCOC(=O)c1ccc(N)cc1
inactive: Potency [1] | Potency [2] | Potency [3] | outcome [4] | outcome [5] | Potency [6] | Potency [7] | Potency [8] | Potency [9] | Potency [10] | Potency [11] | Potency [12] | Potency [14] | Potency [15] | Potency [19] | Potency [16] | Potency [20] | Potency [17] | Potency [18]
